Potency data for 29 molecules are collected here from PubChem BioAssay AID1671190 (National Center for Advancing Translational Sciences (NCATS), 2021).

SMILES strings stand for the structures. The whole screen tested about 580,000 compounds, of which about 6,100 (1.1%) were called active. Where a call stands in place of a potency, no number is given. Roughly 15% stayed inconclusive and do not appear here. The call rests on the fitted dose curve; in most records, active means well fitted inhibition curve with a large enough effect; inconclusive means small, poorly fitted or top-dose-only effect, or another doubt; inactive means no such curve, though single readings can be large or run the other way. Many of the other results were omitted from the sample, so actives are more common in it than they were.
Potency means the concentration at half of the fitted maximal effect.

This assay deals with Polyunsaturated fatty acid lipoxygenase ALOX12 (Homo sapiens) (UniProt P18054). Put plainly: Primary qHTS assay for inhibitors of human arachidonate 12S-lipoxygenase (ALOX12): Round 2. To be noted: purified 12hLO, xylenol orange hydroperoxide absorbance; series mostly up to 108 µM. An outline of the steps: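 Hydroperoxide product was detected by ferrous iron/xylenol orange as the 573 to 405 nm absorbance ratio. Arachidonic acid at 40 uM (final) was turned over for 30 min at room temperature by 150 nM human 12hLO, pH 7.0 Hepes buffer, after 15 min compound preincubation.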
Polyunsaturated fatty acid lipoxygenase ALOX12 (Homo sapiens), sequence (P18054 whole entry, looked up): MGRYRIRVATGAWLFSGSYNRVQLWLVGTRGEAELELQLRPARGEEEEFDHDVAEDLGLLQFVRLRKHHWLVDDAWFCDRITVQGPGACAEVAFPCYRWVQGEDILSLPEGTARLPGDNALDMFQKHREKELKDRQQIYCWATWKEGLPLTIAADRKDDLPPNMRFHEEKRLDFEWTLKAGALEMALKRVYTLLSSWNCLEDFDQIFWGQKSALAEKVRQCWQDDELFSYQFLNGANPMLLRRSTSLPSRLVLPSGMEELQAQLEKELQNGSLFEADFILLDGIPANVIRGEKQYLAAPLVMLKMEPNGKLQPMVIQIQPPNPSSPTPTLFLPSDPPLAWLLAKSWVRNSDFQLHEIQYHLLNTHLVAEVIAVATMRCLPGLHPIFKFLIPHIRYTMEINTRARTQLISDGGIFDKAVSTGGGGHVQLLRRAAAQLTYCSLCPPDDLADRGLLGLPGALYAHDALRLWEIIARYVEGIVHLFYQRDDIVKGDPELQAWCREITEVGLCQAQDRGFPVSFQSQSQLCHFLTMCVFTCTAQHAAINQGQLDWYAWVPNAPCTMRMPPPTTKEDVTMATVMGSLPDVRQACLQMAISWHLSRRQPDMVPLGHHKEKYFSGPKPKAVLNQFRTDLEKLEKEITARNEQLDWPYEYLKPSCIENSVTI
For the molecule `COCCn1c(=O)c2c(nc(-n3nc(C)cc3C)n2Cc2ccccc2)n(C)c1=O`, the Potency entry was “inactive”.

On to `CCOc1ccccc1NC(=O)c1cnc(N2CCCCC2)c2ccccc12`, for which the Potency result was “inactive”.

`COc1ccccc1CNc1ncnc2ccc(-c3ccc4c(c3)OCO4)cc12`: the Potency entry was “inactive”.

`Cc1ccc(NNC(=O)c2cccs2)cc1Cl`: the Potency is 8.91 µM (active).

Consider `COC(=O)c1ccc(OC)cc1OCc1ccccc1C#N`, for which the Potency result was “inactive”.

`NC(=O)CN1C(=O)C(O)(CC(=O)c2ccc3c(c2)OCO3)c2ccccc21` (centres undefined): the Potency result was “inactive”.

In the case of `CC1CC(=S)Nc2ccccc2N1Cc1ccccc1` (centres undefined), the Potency was 44.7 µM (active).

Turning to `Cc1sc2ncnc(Sc3nnc(-c4ccccc4F)n3C)c2c1C`, the Potency result was “inactive”.

Regarding `COC(=O)c1ccc2nc(-c3cccc(Br)c3)c(Cc3ccccc3C(F)(F)F)n2c1`, the Potency entry is “inactive”.

Regarding `CCOc1ccc(NC(=O)C(=O)c2c[nH]c3ccccc23)cc1`, the Potency result is “inactive”.

Turning to `COc1ccc(C(=O)NC[C@@H]2C=C(C)[C@H](Cc3nnc(-c4cncn4C)o3)C[C@H]2C(C)C)cc1`, the Potency entry is “inactive”.

With `COC(=O)c1ccccc1NS(=O)(=O)c1ccc2c(c1)CCCN2C(C)=O`, the Potency entry is “inactive”.

`CN(c1ccccc1)S(=O)(=O)c1ccc(NC(=O)COc2ccccc2)cc1`: the Potency entry is “inactive”.

Consider `Cc1cccc(C(=O)Nc2cccc(-c3nn4c(C)nnc4s3)c2)c1`, for which the Potency entry was “inactive”.

Consider `Cc1ccc(NC(=O)C2=Cc3sc4c(c3CS2)CCCC4)c(C)c1`, for which the Potency was 20 µM (active).

`C=CC(=O)c1ccc2ccccc2c1`: the Potency is 17.8 µM (active).

For the molecule `Clc1ccc2oc([C@H]3CCN(Cc4ccccc4)C3)nc2c1`, the Potency entry was “inactive”.

As to `COc1cccc(CN(C(=O)c2oc3cc(Br)ccc3c2C)C2CCS(=O)(=O)C2)c1` (centres undefined), the Potency entry is “inactive”.

Turning to `S=C(NCCC1=CCCCC1)Nc1ccccc1`, the Potency entry is “inactive”.

In the case of `Cc1nc(NC2CCCCC2)sc1C(=O)Nc1ccccc1`, the Potency entry was “inactive”.

As for `O=C(Nc1cccc2cccnc12)C1=C(c2ccccc2)S(=O)(=O)CCO1`, the Potency result is “inactive”.

Regarding `Cc1c(Cl)cccc1NC(=O)COC(=O)c1nn(C)c(=O)c2ccccc12`, the Potency result is “inactive”.

Consider `Cc1cc2oc(=O)cc(COC(=O)c3cc(S(=O)(=O)N(C)C)ccc3NCCO)c2cc1C`, for which the Potency result was “inactive”.

For the molecule `CC(c1ccc(S(N)(=O)=O)cc1)N(C)C(=O)CCc1ncc(-c2ccc(Cl)cc2)o1` (centres undefined), the Potency result is “inactive”.

Take `COc1ccc2cc(CNC(=O)c3nccnc3N)ccc2c1`: the Potency entry is “inactive”.

Consider `COc1cccc(NC(=O)C2C(c3ccccc3)C2(Cl)Cl)c1` (centres undefined), for which the Potency is 35.5 µM (active).

In the case of `CC1(C)N=C(SCc2ccccc2Cl)c2ccccc2N1`, the Potency entry was “inactive”.

As to `Cc1c(C(=O)N2CCOC(C)C2)cnn1-c1ccc(F)cc1` (centres undefined), the Potency entry was “inactive”.

Turning to `O=C(CSc1nnc(-c2ccccc2)c2ccccc12)c1ccc2c(c1)OCCCO2`, the Potency was 44.7 µM (active).
